From PMC12136788 come the findings set out here.

In all, about 5,800 sequences were measured (“enrichment r”: median about 0.68, highest 2% from about 11 on). A selection follows.

The chains are these.
T1: UNK ZnF1-6 (called full-length) (human, UniProt Q9C0B0 30-357)
T1 sequence: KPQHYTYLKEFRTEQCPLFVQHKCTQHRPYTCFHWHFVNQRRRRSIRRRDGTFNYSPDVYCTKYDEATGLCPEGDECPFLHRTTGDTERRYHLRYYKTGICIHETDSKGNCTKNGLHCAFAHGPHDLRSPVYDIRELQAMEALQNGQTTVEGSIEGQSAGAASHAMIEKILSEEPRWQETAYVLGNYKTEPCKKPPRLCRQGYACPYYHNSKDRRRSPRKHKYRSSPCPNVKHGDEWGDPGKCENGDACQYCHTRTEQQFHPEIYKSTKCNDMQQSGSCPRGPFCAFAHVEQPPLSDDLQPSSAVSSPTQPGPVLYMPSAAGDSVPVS

B1: chr1:173887777:173887878:+|3pUTR|ENSG00000185278|unk|FALSE|unique (ssRNA)
RNA: GGGAGUUCUACAGUCCGACGAUCAAAGAGAUUUGGCAGAGGGACAGGUUGUACCUGCACUGGUGAACCAUCUGUGAGAAUGUUAGUCAUGUGCUCCUUUCCUGAGAUUGCUUUGUGGUAUGUGAAAAGGUGGGUAGAAAAGAACAACAGAGGAUUGAGCAUCA
B2: chr1:93180074:93180188:-|CDS|ENSG00000117500|unk|FALSE|bound_elsewhere (ssRNA)
RNA: GGGAGUUCUACAGUCCGACGAUCCUGGCCGCUCUGCCUCCGGUGCUGCUGCCUGGGGCGGCCGGCUUCACACCUUCCCUCGAUAGCGACUUCACCUUUACCCUUCCCGCCGGCCAGAAGGAGUGCUUCUACCAGCCCAUGCCCCAACAGAGGAUUGAGCAUCA
B3: chr12:76028832:76028933:-|3pUTR|ENSG00000139289|msi1|total|mutant (ssRNA)
RNA: GGGAGUUCUACAGUCCGACGAUCAAAGGAAAAGACUGGAUAAACACAGGAUUUUCAGUAAGAAAACAACCCCAGUCUUGUCUCCGAAGCCACUUGUUGAGGAGUCUGUUGGGGGAAAAAAGAGGAUAUGCUUUUAAAGGCCGACAACAGAGGAUUGAGCAUCA
B4: chr3:27418507:27418620:-|CDS|ENSG00000033867|unk|FALSE|bound_elsewhere (ssRNA)
RNA: GGGAGUUCUACAGUCCGACGAUCUGAUGUAGCUUAUAAAGCAAAAGACAGAAAUGACCUCUUAUCUGGAAUUGAUGAAUUUUUAGAUCAAGUAACUGUCCUACCUCCAGGAGAGUGGGAUCCUUCUAUACGCAUAGAACCACCCAACAGAGGAUUGAGCAUCA
B5: chr11:35619468:35619569:+|CDS|ENSG00000179431|unk|FALSE|unique (ssRNA)
RNA: GGGAGUUCUACAGUCCGACGAUCCCCCCUCCGGGAUGCCGGGGGUGAGCUGGCCAACCUCAGCCAGGCGGAGCUGGUGGACCUAGUACAAUGGACCGACUUAAUCCUUUUCGACUACCUGACGGCCAACUUCGACCGGCUCGUCAACAGAGGAUUGAGCAUCA
B6: chr5:91369659:91369760:-|3pUTR|ENSG00000113369|msi1|total|mutant (ssRNA)
RNA: GGGAGUUCUACAGUCCGACGAUCUCAGCAUUUUCCAAGGUACCAAGUGUACUUAUUUUGUUGUUGUUGUUGUUGUUGUAUUUCCGAAGGAAUUCAGCUCUGAUGUUUUUAAAGAAAACCAGCAUCUCUGAUGUUGCAACAUACCAACAGAGGAUUGAGCAUCA
B7: chr9:35056615:35056731:-|3pUTR|ENSG00000165280|msi1|FALSE|unique (ssRNA)
RNA: GGGAGUUCUACAGUCCGACGAUCCCCUAUCCAACCUGGGUAGGUGGGUAGGGGCCACAGUUGCUGGAUGUUUAUAUAGAGAGUAGGUUGAUUUAUUUUACAUGCUUUUGAGUUAAUGUUGGAAAACUAAUCACAAGCAGUUUCCAACAGAGGAUUGAGCAUCA
B8: chr6:149379354:149379455:+|CDS|ENSG00000055208|msi1|FALSE|bound_elsewhere (ssRNA)
RNA: GGGAGUUCUACAGUCCGACGAUCAGGGGUGGUGUCCCCUACCUUUGAACUUACAAAUCUUCUUAAUCAUCCUGAUCAUUAUGUAGAAACCGAGAAUAUUCAGCACCUCACGGACCCUACAUUAGCACAUGUGGAUAGAAUAAGCAACAGAGGAUUGAGCAUCA
B9: chr17:81921741:81921842:-|3pUTR|ENSG00000197063|msi1|total|mutant (ssRNA)
RNA: GGGAGUUCUACAGUCCGACGAUCAAUUAUAUGUUUAAAAGUUAAAGAAAAAAGAGCUGCAGAGUAUUUAUAAAACUGUCUUUCCGAAAAAAAACAAGCAAGAAGACCAUUUGACCAUAUGAAUGGAAAAGGGAAGAAAGUAUACAACAGAGGAUUGAGCAUCA
B10: chr1:110947961:110948399:-|CDS|ENSG00000121931|control|control|control (ssRNA)
RNA: GGGAGUUCUACAGUCCGACGAUCAAGUCAUUUCUUCAAUAAAAAUUAUACCGAAGAUAUUUUCCCAGUGACACCACCGGAGUUAGAAGAAACCAUUCGAGAUGAAAAAAUAAGAAGACUUAAGCAGGUGCUGAGAGAGAAAGACAACAGAGGAUUGAGCAUCA
B11: chrX:153456492:153456651:-|CDS|ENSG00000213397|control|control|control (ssRNA)
RNA: GGGAGUUCUACAGUCCGACGAUCAUGGAGCACUUCGAGGACACCAGGGAGAAGAACGAGGCCUUGCUGGGGGAGCUCUUCUCUAGCCCCCACCUGCAGAUGCUCCUGAAUCCAGAGUGCGACCCGUGGCCCCUGGACAUGCAGCAACAGAGGAUUGAGCAUCA
B12: ENSG00000130720:stop:overlap|stop_codon|ENSG00000130720|stop_codon|NA|stop_codon (ssRNA)
RNA: GGGAGUUCUACAGUCCGACGAUCGCUGGCAGUACUCACUCAAGUUCUCUGAGAUGAAGAUCCGGCCGGUCCGGGAGGACCGCUAGACUGGUGCACCUUGUCCUUGGCCCUGCUGGUCCCUGUCGCCCCAUCCCCGACCCCACCCAACAGAGGAUUGAGCAUCA
B13: chr3:89481969:89482070:+|3pUTR|ENSG00000044524|msi1|total|mutant (ssRNA)
RNA: GGGAGUUCUACAGUCCGACGAUCAUAUGUGUUUACUUUAAACUUGUCUUUUCAAAAUAUUACUCAGUUUAUGUUGUACAAUGCCGAUGGCCUCUUACUAAUGUAAAAUGAUUUGCCGUGGAAACAUUUAUAUUUUUAUAAUAACAACAGAGGAUUGAGCAUCA
B14: chr4:123402332:123402450:+|CDS|ENSG00000164056|unk|total|mutant (ssRNA)
RNA: GGGAGUUCUACAGUCCGACGAUCGACGAAGGGGAUUCCUAUUCAGAUAAUCCUUGCUCCUGUUCACAAUCACACUGCUGCUCCCGAUACCUGUGUAUGGGAGCCAUGUCUUUAUUUUUACCUUGCUUACUCUGUUAUCCUCCUCAACAGAGGAUUGAGCAUCA

The test deals with T1, UNK ZnF1-6 (called full-length). Description: nsRBNS (natural sequence RNA bind-n-seq); RBNS binding buffer (assumed for nsRBNS): 25 mM Tris pH 7.5, 150 mM KCl, 3 mM MgCl2, 0.01% Triton X-100, 500 ug/ml BSA, 20 U/ml SUPERase-In, 4 C; UNK is unkempt and MSI1 is Musashi-1; names of the RNAs are library labels; protein concentration not given here; high values mean tight binding.
As to B1, the binding signal was 0.823 enrichment R.
The same measure for B2: 1.1 enrichment R.
For B3 the value was 0.52 enrichment R; for B4, 0.413 enrichment R; for B5, 0.618 enrichment R.
Take B6: the binding signal was 0.292 enrichment R.
The same measure for B7: 0.815 enrichment R.
For B8 the value was 0.615 enrichment R; for B9, 0.865 enrichment R.
For the molecule B10, the binding signal amounted to 0.797 enrichment R.
The same measure for B11: 0.759 enrichment R; for B12: 1.34 enrichment R; for B13: 0.702 enrichment R.
Take B14: the binding signal is 0.585 enrichment R.
